Source: PubChem BioAssay (NCI)
The panel holds about 83,000 compounds, 20% with a hit somewhere; the sample as a whole holds those more often.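 Negative percent growth values reflect cell death: -40 means 40% of the cells present at the start died, and -100 means all died.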 A number with no mark means an inactive call. The source made the active and inactive calls. Rule for the calls: active = growth percent below 10; inactive = the rest.

These compounds were tested on MDA-MB-468 breast (assay: NCI-60 one-dose screen, 48 h (100 = growth as untreated, 0 = no growth, -100 = all killed)). Settings: 10 µM unless noted.
`COc1cc(F)c(F)c(Nc2ccc(I)cc2F)c1NS(=O)(=O)C1(C[C@H](O)CO)CC1` was tested, and the growth was 67.4%.
`Nc1c(Cl)cc([N+](=O)[O-])cc1Br` showed a growth of 92.3%.
`COc1cccc(-c2nc3sccn3c2-c2ccnc(NCCCNS(=O)(=O)c3ccccc3)n2)c1` showed a growth of 52%.
In the case of `COc1ccc(-n2ncc3c4nc(OC)c(S(=O)(=O)c5ccccc5)cc4ccc32)cc1`, the growth is reported as 51.9%.
In the case of `Oc1cccc2ccc(-c3nnc(SCc4ccc(O)c5ncccc45)n3-c3ccccc3)nc12`, the growth is reported as 6.6% (active).
With `O=C1/C(=C/c2cccc(OCc3ccccc3)c2)Oc2cc(OCCN3CCCCC3)ccc21` the growth was 80.4%.
For `O=C(N/N=C/c1cccc(O)c1)c1ccccc1Nc1cccc(C(F)(F)F)c1`, the growth was 27%.
`COC(=O)[C@]12CC[C@@H](C)[C@H](C)[C@@H]1C1=CC[C@@H]3[C@@]4(C)C(C=O)=C[C@@](C)(CO)C4=CC[C@@]3(C)[C@]1(C)CC2` gave a growth of 20%.
`N=C(N)c1ccc(-c2ccc(-c3ccc(Cl)c(Cl)c3)s2)nc1` was tested, and the growth was -65.4% (active).
`C[C@H]1[C@H](C)CC[C@]2(C(=O)O)CC[C@]3(C)C(=CC[C@@H]4[C@@]5(C)C/C(=C/c6cccnc6)[C@H](O)C(C)(C)[C@@H]5CC[C@]43C)[C@H]12` was tested, and the growth was 5.39% [100 µM] (active).
For `Cc1cc(=O)[nH]n1-c1cc(Cl)ccc1N`, the growth was 110%.
`CCOc1ccc(/C=C\C(=O)O)cc1` was tested, and the growth was 121%.
Work on `O=C(CCCCCCN1CC(=O)N2[C@H](c3ccc(Cl)cc3)c3[nH]c4ccccc4c3C[C@@H]2C1=O)NO` yielded a growth of 36.5%.
Compound `COc1cc(NC2CCC(=O)N2c2ccc(Cl)cc2Cl)cc(OC)c1OC` (stereo unspecified) has a growth of 110%.
`N#C/C(=C\c1cccc(C#N)c1)c1ccccc1` was tested, and the growth was 106%.
Compound `COc1ccc(C2CC(c3cccc(OCCCCOc4cccc(C5=NOC(c6ccc(OC)cc6)C5)c4)c3)=NO2)cc1` (stereo unspecified) has a growth of 112%.
`S=c1nc(CS)[nH]c2ccccc12` was tested, and the growth was 103%.
`O=C(NCCCNc1nccc(-n2ccc3cccnc32)n1)c1c(F)cccc1F` showed a growth of 101%.
`Cn1cccc1/C=C1\C(=O)Nc2ccccc21` was tested, and the growth was -1.95% (active).
`O=C(C(=O)c1cc(Br)ccc1O)c1cc(Br)ccc1O` was tested, and the growth was 29.5%.
Work on `O=C(O)c1ccc(-n2cc(CNc3ccc(Cl)cc3)c(-c3ccccc3)n2)cc1` yielded a growth of 102%.
With `Cc1c(C(=O)/C=C/c2ccc(Cl)cc2)nnn1-c1ccc2oc(=O)ccc2c1` the growth was 85.9%.
For `Oc1ccc(CSc2nnc(-c3cnccn3)o2)c2cccnc12`, the growth was 7.59% (active).
`O=C(/C=C/C(=O)c1ccccc1)c1ccccc1` was tested, and the growth was 107%.
`CCN1CCN(c2nc(NNC(=O)Cc3ccccc3)nc(N3CCN(C(c4ccccc4)c4ccccc4)CC3)n2)CC1` gave a growth of 12.2%.
Compound `C=C(C)[C@@H]1CC[C@]2(C(=O)NCCCCCN(CCC#N)CCC#N)CC[C@]3(C)[C@H](CC[C@@H]4[C@@]5(C)CCC(=O)C(C)(C)[C@@H]5CC[C@]43C)[C@@H]12` has a growth of 103%.
